Assay results reported in PubChem BioAssay AID1159580 (chemical genetic matrix, 2015).
Several values for one entry are separate records, joined by “and”; a condition that tells them apart may be missing. Equal values may be shown once. About 2,000 (36%) of roughly 5,500 compounds were called active. Inconclusive results (about 18%) are left out. Rule as the data show it: active = normalized growth mostly below about 0.91 (no sharp cut-off); inconclusive = no clear call, values can overlap the other calls; inactive = mostly above about 0.92. This is one part of the list.

Assay: chemical genetic growth profiling, strain panel (AID 1159580);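 also: tested at 20 µM; growth read once vehicle control cultures reached saturation at 30 °C; 1 = growth at the plate median or of vehicle wells; lower values mean less growth of the strain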
Conditions: S. cerevisiae deletion strains, growth OD

Measured: normalized growth

NC(Cc1c[nH]c2ccccc12)C(=O)O (configuration not stated)
inactive: locus YAL013W, strain DEP1, hits give low values 1 | locus YAL021C, strain ccr4, hits give low values 1 | locus YAL026C, strain drs2, hits give low values 1.01 | locus YAL030W, strain snc1, hits give low values 1.02 | locus YBL061C, strain skt5, hits give low values 1.04 | locus YBR009C, strain hhf1, hits give low values 1 | locus YBR021W, strain FUR4, hits give low values 1.01 | locus YBR023C, strain chs3, hits give low values 1.02 | locus YBR171W, strain sec66, hits give low values 1.03 | locus YBR229C, strain ROT2, hits give low values 0.957 | locus YBR231C, strain swc5, hits give low values 1.02 | locus YBR279W, strain paf1, hits give low values 1.02 | locus YCL011C, strain gbp2, hits give low values 1.02 | locus YCL016C, strain dcc1, hits give low values 1.01 | locus YCL029C, strain bik1, hits give low values 0.98 | locus YCL061C, strain MRC1, hits give low values 1.01 | locus YCL069W, strain vba3, hits give low values 1.03 | locus YCR088W, strain abp1, hits give low values 1.02 | locus YDL005C, strain med2, hits give low values 1.03 | locus YDL035C, strain GPR1, hits give low values 1 | locus YDL040C, strain nat1, hits give low values 1.03 | locus YDL074C, strain BRE1, hits give low values 1.02 | locus YDL101C, strain DUN1, hits give low values 0.984 | locus YDL134C, strain PPH21, hits give low values 0.961 | locus YDL185W, strain tfp1, hits give low values 0.986 | locus YDL192W, strain arf1, hits give low values 0.984 | locus YDR001C, strain nth1, hits give low values 1.04 | locus YDR069C, strain doa4, hits give low values 1 | locus YDR101C, strain arx1, hits give low values 0.996 | locus YDR137W, strain rgp1, hits give low values 1.03 | locus YDR150W, strain NUM1, hits give low values 0.965 | locus YDR159W, strain sac3, hits give low values 1.02 | locus YDR162C, strain NBP2, hits give low values 0.998 | locus YDR195W, strain ref2 1.02 | locus YDR297W, strain sur2, hits give low values 1.02 | locus YDR318W, strain mcm21, hits give low values 0.988 | locus YDR334W, strain swr1, hits give low values 1.02 | locus YDR335W, strain msn5, hits give low values 1.03 | locus YDR388W, hits give low values 0.997 | locus YDR392W, strain spt3, hits give low values 0.939 | locus YDR502C, strain sam2, hits give low values 0.997 | locus YEL003W, strain gim4, hits give low values 1.01 | locus YEL037C, strain rad23, hits give low values 1.02 | locus YEL061C, strain CIN8 (second series), hits give low values 1.02 | locus YEL061C, strain CIN8, hits give low values 0.987 | locus YER015W, strain faa2, hits give low values 1.02 | locus YER016W, strain bim1, hits give low values 1.02 | locus YER110C, hits give low values 0.98 | locus YER111C, strain swi4, hits give low values 1.03 | locus YER155C, strain BEM2 (second series), hits give low values 0.997 | locus YER155C, strain BEM2, hits give low values 1.01 | locus YER167W, strain BCK2, hits give low values 1.01 | locus YFR010W, strain ubp6, hits give low values 1.02 | locus YGL078C, strain dbp3, hits give low values 0.982 | locus YGL086W, strain mad1, hits give low values 1.01 | locus YGL167C, strain pmr1, hits give low values 1.02 | locus YGL173C, strain kem1, hits give low values 1.03 | locus YGL227W, strain vid30, hits give low values 1.03 | locus YGL240W, strain doc1, hits give low values 1 | locus YGL248W, strain PDE1, hits give low values 0.991 | locus YGL253W, strain hxk2, hits give low values 1.01 | locus YGR078C, strain PAC10, hits give low values 0.991 | locus YGR135W, strain pre9, hits give low values 0.993 | locus YGR229C, strain SMI1, hits give low values 1 | locus YGR252W, strain gcn5, hits give low values 0.981 | locus YHR013C, strain ard1, hits give low values 1.02 | locus YHR027C, strain rpn1, hits give low values 1.02 | locus YHR030C, strain SLT2, hits give low values 0.988 and 0.966 | locus YHR079C, strain IRE1 (second series), hits give low values 0.989 | locus YHR079C, strain IRE1, hits give low values 0.983 | locus YHR094C, strain hxt1, hits give low values 0.988 | locus YHR129C, strain ARP1, hits give low values 0.993 | locus YHR142W, strain chs7, hits give low values 1.03 | locus YHR200W, strain rpn10, hits give low values 0.995 | locus YIL066C, strain RNR3, hits give low values 0.979 | locus YIL073C, strain SPO22, hits give low values 1 | locus YIL125W, strain kgd1, hits give low values 0.998 | locus YIR030C, strain dcg1, hits give low values 0.992 | locus YJL092W, strain hpr5, hits give low values 1.03 | locus YJL095W, strain BCK1 (second series), hits give low values 1.02 | locus YJL095W, strain BCK1, hits give low values 1.04 and 0.984 | locus YJL115W, strain asf1, hits give low values 1.03 | locus YJL129C, strain trk1, hits give low values 1.02 | locus YJL134W, strain LCB3, hits give low values 0.987 | locus YJL154C, strain vps35, hits give low values 1.02 | locus YJL164C, strain tpk1, hits give low values 1 | locus YJL166W, strain qcr8, hits give low values 1.01 | locus YJL168C, strain set2, hits give low values 0.99 | locus YJL187C, strain SWE1 (second series), hits give low values 0.973 | locus YJL187C, strain SWE1, hits give low values 1.03 | locus YJR043C, strain POL32, hits give low values 1.01 | locus YJR066W, strain TOR1, hits give low values 0.978
